# Test results taken from PubChem BioAssay (NCATS).
# Inconclusive results are not listed. Unmarked numbers belong to inactive results. Calls come from the whole dose curve; as a rule, active = well fitted activation curve with a large enough effect; inconclusive = small, poorly fitted or top-dose-only effect; inactive = flat fitted curve, though single readings scatter.
# Biological target: Cellular tumor antigen p53 (Homo sapiens) (UniProt P04637)
# Assay: Primary qHTS for small molecule compounds that upregulate eGFP-tagged delta133p53alpha (in C-terminal) cells. (AID 2060324);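 note: 0% = DMSO wells and 100% = 57.5 µM 5-azacytidine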
# Conditions: NCI-H358 delta133p53alpha-eGFP (C-terminal tag), GFP fluorescence imaging, 24 h; series mostly up to 57.5 µM; GFP increase (activation): at the top concentration
# How it was run: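 NCI-H358 cells pre-induced 24 h with 100 ng/ml doxycycline to express delta133p53alpha-eGFP, then dosed in doxycycline-free medium for 24 h at 37C. Fixed, Hoechst-stained; GFP intensity by laser scanning cytometry, normalized to DMSO wells.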
# Chain of Cellular tumor antigen p53 (Homo sapiens) (P04637 whole entry, looked up): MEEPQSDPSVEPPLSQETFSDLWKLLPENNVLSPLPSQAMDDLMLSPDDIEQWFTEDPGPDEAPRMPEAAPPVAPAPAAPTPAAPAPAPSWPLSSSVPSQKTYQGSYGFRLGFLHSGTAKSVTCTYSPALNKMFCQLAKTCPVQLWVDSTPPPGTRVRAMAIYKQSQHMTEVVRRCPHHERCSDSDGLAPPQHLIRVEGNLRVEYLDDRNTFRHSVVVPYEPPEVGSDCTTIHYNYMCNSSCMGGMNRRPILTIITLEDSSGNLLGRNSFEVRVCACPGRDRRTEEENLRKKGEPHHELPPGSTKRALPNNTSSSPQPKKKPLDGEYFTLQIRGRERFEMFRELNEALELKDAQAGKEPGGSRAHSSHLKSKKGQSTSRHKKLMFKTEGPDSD
row,SMILES,GFP increase (activation) [%]
1,C(=C\c1ccccc1)/CN1CCN(C(c2ccccc2)c2ccccc2)CC1,-0.329
2,CC(C)NNC(=O)c1ccncc1,-7.46
3,CN(C)CCC(c1ccc(Cl)cc1)c1ccccn1 (stereo unspecified),-5.03
4,NC(N)=NC(=O)c1nc(Cl)c(N2CCCCCC2)nc1N,-16
5,CCCCCCCC/C=C\CCCCCCCC(=O)NCCO,-0.249
6,C[C@]12C=CC(=O)C=C1CC[C@H]1[C@@H]3C[C@@H](O)[C@](O)(C(=O)CO)[C@@]3(C)C[C@H](O)[C@@]12F,2.22
7,c1ccc2c(c1)CC(N1CCN(c3cccc4c3OCCO4)CC1)C2,6.18
8,Cc1ccccc1C(OCCN(C)C)c1ccccc1 (stereo unspecified),3.19
9,CNC(=O)c1cc2c(cn1)[nH]c1ccccc12,6.99
10,NCCCNCCSP(=O)(O)O,0.616
11,CC(C)CC(NP(=O)(O)O[C@@H]1O[C@@H](C)[C@H](O)[C@@H](O)[C@H]1O)C(=O)NC(Cc1c[nH]c2ccccc12)C(=O)O (stereo partly specified),6.32
12,O=C1C2C=CC=CC2=NC(=S)N1CCN1CCC(=C(c2ccc(F)cc2)c2ccc(F)cc2)CC1 (stereo unspecified),-12.9
13,CC1CNCCN1S(=O)(=O)c1cccc2cnccc12 (stereo unspecified),-1.09
14,C[N+](C)(C)CCCCCCCCCC[N+](C)(C)C,4.77
15,Cn1c(=O)c2[nH]c(C3CCCC3)nc2n(C)c1=O,-3.18
16,C[C@](N)(Cc1ccc(O)cc1)C(=O)O,4.19
17,CSC(=N)N,-5.14
18,NCCCS(=O)(=O)O,0.332
19,NCCCC(=O)O,5.84
20,CCOC(=O)C1=C[C@]2(CC)CCCN3CCc4c(n1c1ccccc41)[C@@H]32,-2.52
21,c1ccc(C2CN3CCSC3=N2)cc1 (stereo unspecified),-13.5
